Assay results from PubChem BioAssay AID2058 (Sanford-Burnham Center for Chemical Genomics, 2009).
Out of some 290,000 compounds screened, about 150 (0.052%) were called active. The sample holds actives, similar compounds and a random draw of the others, so the mix is not that of the screen.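 The calls were made as follows: active = inhibition of at least 50% with at least 30 cells and total cytoplasm GFP at most 10,000,000; inconclusive = under 30 cells or total GFP of 10,000,000 plus; inactive = the rest.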 Potency and affinity values are given separately.

target: G-protein coupled receptor 35 (Homo sapiens) (UniProt Q9HC97); experiment: inhibition of zaprinast-stimulated GPR35 beta-arrestin translocation – imaging, U2OS, beta-arrestin-GFP, zaprinast agonist, primary screen (AID 2058); conditions: zaprinast antagonism, at 10 µM, active compounds read high
Sequence (Q9HC97 whole entry, looked up): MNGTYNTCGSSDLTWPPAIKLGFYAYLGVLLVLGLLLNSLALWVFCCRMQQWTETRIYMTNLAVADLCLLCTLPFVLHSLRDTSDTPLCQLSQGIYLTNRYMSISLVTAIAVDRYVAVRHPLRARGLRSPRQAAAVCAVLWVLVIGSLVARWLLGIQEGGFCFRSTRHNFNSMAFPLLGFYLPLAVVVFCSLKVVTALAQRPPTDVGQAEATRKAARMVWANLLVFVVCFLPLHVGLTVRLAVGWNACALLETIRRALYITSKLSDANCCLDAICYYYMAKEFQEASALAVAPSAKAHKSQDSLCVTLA

inhibition, inactive:
O=C(CSc1nc2cc(Cl)ccc2c(=O)n1Cc1ccco1)Nc1ccc(S(=O)(=O)N2CCOCC2)cc1 -2.6%
CCC(=O)Nc1ccc(C(=O)NNC(=O)c2ccc(C)cc2)cc1 9.3%
COc1ccc(C(=O)NCCc2nnc(SCC(=O)Nc3ccc(Br)cc3)n2C)cc1 0.4%
CCOC(=O)N1CC=C2C(C#N)=C(N)C(C#N)(C#N)[C@H](c3cccs3)C2C1 (stereo partly specified) 12.4%
O=[N+]([O-])c1c(Nc2cccc(O)c2)cc(Cl)c2nonc12 35%
CC(=O)c1cccc(OCc2cc(C(=O)N3C[C@@H](C)O[C@@H](C)C3)no2)c1 4.5%
CCOc1ccc(/C=C2\SC(=S)NC2=O)cc1OC -8%
CCCN1C(=O)/C(=C/c2c(N3CCNC(=O)C3CC(=O)OCC)nc3c(C)cccn3c2=O)SC1=S (stereo unspecified) 33%
Cc1ccc(Cn2ncc3c(N4CCN(C)CC4)ncnc32)cc1 -0.4%
COc1ccc(C2Nc3cc(OC)ccc3-n3cccc32)cc1 (stereo unspecified) 7%
CC(C)C(C)NC(=O)CN1C(=O)NC2(CCc3ccccc32)C1=O (stereo unspecified) 9.4%
Cc1cc(SCC(=O)N/N=C/c2ccc(C(=O)O)cc2)nc2ccccc12 1.1%
CC(=O)N(Cc1cc2c(C)cc(C)cc2[nH]c1=O)C1CCCCC1 1.4%
COc1cc(C(=S)N2CCOCC2)ccc1OC(=O)c1cc([N+](=O)[O-])c(C)c([N+](=O)[O-])c1 10.7%
CS(=O)(=O)c1ccc(NCCc2ccc(S(N)(=O)=O)cc2)c([N+](=O)[O-])c1 -3.1%
CC(C)[C@H](Nc1ccc(S(=O)(=O)N2CCOCC2)cc1[N+](=O)[O-])C(=O)OCC(=O)N(C(C)C)C(C)C 11.5%
CSc1ccc(C2c3[nH]c4ccccc4c3CCN2C(=O)c2ccnn2C)cc1 (stereo unspecified) -11.7%
CCCOC(=O)c1ccc(Nc2cc(C)nc3ncnn23)cc1 11.5%
COc1cc(C#N)ccc1OCC(=O)N1CCc2ccccc2C1 10.3%
Cc1ccc(S(=O)(=O)N[C@@H](Cc2ccccc2)C(=O)N2CCC(C(=O)N[C@@H](CC(C)C)C(=O)O)CC2)cc1 1%
CC(CCc1ccccc1)NC(=O)CCN1N=C(c2ccccc2)CCC1=O (stereo unspecified) -14.8%
CC(=O)c1ccc(NC(=O)CCCN2C(=O)/C(=C/C(C)=C/c3ccccc3)SC2=S)cc1 19.4%
CC[n+]1ccccc1/C=C/c1ccc(N(C)C)cc1 -10.4%
CC1Cc2ccccc2N1C(=O)c1cccnc1 (stereo unspecified) 20.2%
CN(C)C=NC(=O)c1ccc(N2CCN(c3ncc(C(F)(F)F)cc3Cl)CC2)cc1 14.6%
COc1ccc(N=C2S/C(=C\c3ccc(OC(C)C(=O)O)c(OC)c3)C(=O)N2CCc2c[nH]c3ccccc23)cc1 (stereo unspecified) -11.1%
CC(C)(C)CC(C)(C)NC(=S)Nc1ccc(S(=O)(=O)N2CCOCC2)cc1 -2.7%
N#C/C(=C\c1ccc(N2CCOCC2)o1)c1ccccc1 19.5%
O=C(c1ccsc1)N1CCCC(Nc2ccc(F)c(F)c2)C1 (stereo unspecified) 0%
COc1ccc(/C=C/C(=O)NCC(=O)N/N=C/c2ccc(OC)cc2)cc1 9%
O=C(CCN1C(=O)/C(=C/c2ccc3c(c2)OCO3)SC1=S)Nc1ccc(C(=O)O)cc1 0.4%
O=C(Nc1ccc2c(c1)oc1ccccc12)C1CC1 1.2%
COc1ccc(/C=N/N2C(=O)CN(C(=O)c3ccccc3)C2c2ccc(OC)cc2)cc1 (stereo unspecified) 1.5%
CCOc1cccc(/C=C(/C#N)c2nc3ccccc3[nH]2)c1OCC(=O)O -3.5%
CC(C)(C)OC(=O)N1CCN(c2ccc(CNC(=O)c3ccc(Cl)cc3)cc2)CC1 4%
O=C(NCc1nnc(SCc2ccc(F)cc2)n1-c1ccccc1)C12CC3CC(CC(C3)C1)C2 -5.2%
Cc1ccc(Cn2ncc(Cl)c(Cl)c2=O)cc1 33.1%
O=C(Nc1ccc(C2=NCCN2)cc1)c1ccc(Cl)c(C(=O)Nc2ccc(C3=NCCN3)cc2)c1 13.7%
COc1ccc(/C=C2/SC(=S)N(Cc3ccccc3)C2=O)cc1O -18.7%
COCCCNC(=S)N(CCCN(C)C)Cc1cc2cc3c(cc2[nH]c1=O)OCCO3 -7.4%
Cc1ccc(C2C3CSCC=C3C(C#N)=C(N)C2(C#N)C#N)cc1 (stereo unspecified) 1.6%
CCOC(=O)/C=C(C)\C=C\c1c[nH]c2ccccc12 -3.8%
CCC(=O)Nc1nnc(SCC(=O)NCCc2ccc(OC)c(OC)c2)s1 -2.7%
Cc1ccc(NC(=O)C2C(c3ccccc3)C=CC(c3ccccc3)C2C(=O)O)cc1 (stereo unspecified) -4.3%
CC[n+]1c(C=C2C=C(C)OC(C)=C2)sc2ccccc21 11.8%
O=C(CCC1N=C2c3ccccc3N=C(SCC(=O)NCC3CCCO3)N2C1=O)NCc1ccc(F)cc1 (stereo unspecified) -0.5%
Oc1ccc(/C=N/Nc2nc(-c3cccnc3)nc3ccccc23)c(O)c1 8.3%
CC(C)N1C(=O)S/C(=C/c2ccc(Sc3nc4ccccc4[nH]3)o2)C1=O -6.1%
Cc1ccc(C(OCC(O)CNC(CO)C(O)c2ccc([N+](=O)[O-])cc2)c2ccccc2)cc1 (stereo unspecified) 2%
CC(=O)N1CCc2cc(S(=O)(=O)CCC(=O)N3CCN(c4ccccc4F)CC3)ccc21 6.2%
COc1cccc(OC)c1OCc1cc(C2C3CCCC=C3C(C#N)=C(N)C2(C#N)C#N)c(C)cc1C (stereo unspecified) 7%
O=C(/C=C/c1ccco1)Nc1ccccc1C(=O)Nc1cccc(C(=O)O)c1 -11.1%
O=C(COc1ccc(Cl)cc1Cl)NCCSc1ccc(Cl)cc1 -14.2%
CC(=O)Nc1cccc(NC(=O)Cc2ccc3ccccc3c2)c1 0.8%
CC(C)CCN1CCNC(=O)C1CC(=O)NCCCN1CCOCC1 (stereo unspecified) -0.8%
O=C(CCn1cccn1)Nc1ccc2c(c1)OCCO2 18.7%
Cc1ccc(NC(=O)COc2ccccc2C(=O)Nc2ccccc2)cc1Cl -17.7%
O=C(Nc1ccccc1)C1=C[C@@H](c2csc3ccccc23)C[C@@H](OCc2ccc(CO)cc2)O1 -24.8%
COc1cccc(NC(=O)NNC(=O)CCc2ccc(O)c(O)c2)c1 11.4%
CC(=O)Nc1sc(N/N=C/c2ccc(C)cc2)nc1-c1ccc(C)cc1 -2.6%
N#C/C(=C/c1ccc(N2CCCCC2)cc1)c1cccc(F)c1 11.7%
CC(/C=C1\SC(=S)N(CCC(=O)Nc2ccc(O)cc2)C1=O)=C\c1ccccc1 0.1%
COc1ccc(/C=C2\CC/C(=C\c3ccc(OC)c(OC)c3)C2=O)cc1OC -1.3%
CC1(C)CCCC2=C1CC1C(=O)N(O)C(=O)C1C2 (stereo unspecified) 2.3%
COCc1cc(/C=N\NC(=O)Cc2ccc(Cl)cc2)ccc1OC 1.9%
Cc1cc(C)c(NC(=O)NC2CCCCC2)c(C)c1 -0.9%
Cc1ccc(/C=C(\C#N)C(=O)NC(C)c2ccccc2)o1 (stereo unspecified) -5.7%
CCOC(=O)c1c(-c2ccc(C)cc2)csc1NC(=O)/C(C#N)=C/c1ccc(O)c(OC)c1 2.7%
CCOc1ccccc1N(C)C(=O)Cn1ncc2c([nH]c3ccc(C)cc32)c1=O -6.9%
CN(C)/C=C1\C(=O)ON=C1c1ccccc1 -9.5%
Cc1ccc2[nH]cc(/C=C/c3cc[n+](C)cc3)c2c1 29.2%
O=C(NC1CCCC1)C(c1ccccn1)N(C(=O)c1csnn1)c1ccccc1 (stereo unspecified) 13.8%
CN1CCc2c(sc3nc(NN)n(Cc4ccccc4)c(=O)c23)C1 12.8%
COC(=O)CN1C(=O)[C@H]2[C@@H](c3ccc(C)o3)N3C(=O)CN(CC4CC4)C(=O)[C@@]3(Cc3ccccc3)[C@H]2C1=O 5.1%
CC(=O)c1cccc(NC(=O)/C(=C\c2ccco2)NC(=O)c2ccco2)c1 -5.7%
CC(C)(C)c1ccc(/C=C2\CCn3c2nc2cc(C(=O)O)ccc2c3=O)cc1 17.9%
N#CC1=C(N)C(C#N)(C#N)C(c2ccncc2)C2CN(C(=O)OCc3ccccc3)CC=C12 (stereo unspecified) -3%
CCC(NC(=S)NC1CCCCC1)c1ccccc1 (stereo unspecified) -4.4%
Cc1cc(=O)cc(C)n1-c1ccc(Cl)cc1 -8.7%
COc1cccc(/C=C2/SC(=S)N(CCCC(=O)Nc3ccc(O)cc3)C2=O)c1 24%
O=C(CCN1C(=O)/C(=C/c2ccc3c(c2)OCO3)SC1=S)Nc1cccc(C(=O)O)c1 -7.5%
CC1=CC(C)(C)N(C)C(=O)N1c1ccc(Cl)cc1 20.7%
CCN(CC)c1ccc2c(C)c(Cl)c(=O)oc2c1 8.4%
CC1CCCC(C)N1C(=O)c1cc2ncc(CCCl)cn2n1 (stereo unspecified) -11.5%
O=C(CCCn1c(=O)[nH]c2cc(Cl)ccc2c1=O)NCCCN1CCCC1 1.1%
O=C(COC(=O)Cn1cnc2ccccc2c1=O)Nc1cc(Cl)ccc1[N+](=O)[O-] -6.5%

inhibition, active:
Cc1ccc(C2C3CN(C(C)C)CC=C3C(C#N)=C(N)C2(C#N)C#N)cc1 (stereo unspecified) 100%
CCOc1cc(N(CC)CC)ccc1/C=C(/C#N)c1nc2ccccc2[nH]1 99.9%
O=S(=O)(Nc1ccc(N=Nc2ccc(O)c3ccccc23)cc1)c1ccccc1 70.3%
CC(C)(C=O)C1=CC(=O)c2ccccc2C1=O 78.8%
CN(C)c1ccc(/C=C/C(=O)c2cc(Cl)ccc2O)cc1 57.6%
